# GPR151 ag: activates the human receptor GPR151; 650,000 tested, 1% active; AID 1508602; PathHunter beta-arrestin GPR151 cells, luminescence; Q8TDV0; activation, % at 11.2 µM; in the data active = activation above about 4.9%;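 note: 0% = median of compound wells and 100% = cells with positive control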
# FBW7 act: human FBW7 E3 ligase activation, primary screen; Q969H0; AlphaScreen FBW7–phospho-cyclin E peptide binding, activator screen; normalized activity (activation), % at 26.1 µM; 650,000 tested, 0.13% active; in the data active = normalized activity above about 1.9%;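 note: purified mutant Fbw7 with reduced substrate affinity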
# MITF inh: inhibitors of human MITF; O75030; AlphaScreen MITF homodimerization, bead proximity signal; inhibition, % at 2.6 µM; 650,000 tested, 0.91% active; AID 1259374; in the data active = inhibition above about 50%;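 note: 0% = vehicle wells with protein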
# Target sequence (O75030 whole entry, looked up): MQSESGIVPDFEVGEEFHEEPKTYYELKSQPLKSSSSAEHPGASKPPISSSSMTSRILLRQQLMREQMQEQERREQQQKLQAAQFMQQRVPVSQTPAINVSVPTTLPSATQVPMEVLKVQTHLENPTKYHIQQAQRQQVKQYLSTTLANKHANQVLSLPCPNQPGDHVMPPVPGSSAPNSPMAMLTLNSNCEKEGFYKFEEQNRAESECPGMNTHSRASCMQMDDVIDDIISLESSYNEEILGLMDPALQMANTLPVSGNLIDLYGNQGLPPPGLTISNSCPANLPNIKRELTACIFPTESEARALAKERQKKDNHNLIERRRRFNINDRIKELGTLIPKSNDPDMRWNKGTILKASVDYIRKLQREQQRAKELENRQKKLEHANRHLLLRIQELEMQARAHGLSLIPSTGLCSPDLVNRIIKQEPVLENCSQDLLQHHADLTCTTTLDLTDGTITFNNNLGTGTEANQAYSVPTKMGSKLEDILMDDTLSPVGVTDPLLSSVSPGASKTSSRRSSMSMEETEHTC
# TEAD-YAP block: TEAD-YAP interaction inhibition | 640,000 tested, 1.4% active | inhibition, % at 9.12 µM | HEK-TIYL cells, TEAD-Gal4/YAP UAS-luciferase luminescence; in the data active = inhibition above about 32%;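 note: 0% = median of test compound wells and 100% = reference inhibitor wells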
# MITF inh conf: human MITF inhibition, confirmation. AlphaScreen MITF homodimerization, biotin/His-MITF beads. inhibition, % at 2.6 µM. AID 1259372. shares compounds with MITF inh. 4,700 tested, 16% active;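 active = inhibition above a cutoff derived from the DMSO control wells, cut at about 28% in these data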;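 note: 0% = MITF dimer wells with DMSO only; inhibitors lower the bead chemiluminescence by keeping MITF from dimerizing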
# AS interf DR: AlphaScreen optical interference, dose response counter-screen | shares compounds with MITF inh | AlphaScreen optical interference counterscreen, cell-free | IC50, µM | 480 tested, 6% active | AID 1259373; call rule not given here
# AlphaScreen intf2: optically interferes with AlphaScreen signal; shares compounds with MITF inh; LysRS AlphaScreen counterscreen, signal interference, triplicate; inhibition, % at 2.6 µM; 4,700 tested, 7.6% active; AID 1259376;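 active = inhibition above a cutoff derived from the DMSO control wells, cut at about 30% in these data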
# * = called active by the depositor; nt = not tested or not shown. In the library only some 3.4% were active in any assay of this set; here they are far more common.
SMILES,GPR151 ag,FBW7 act,MITF inh,TEAD-YAP block,MITF inh conf,AlphaScreen intf2,others
O=C(CNCCN1CCOCC1)Nc1ccccc1N1CCOCC1,0,0,64*,3,-12,-9,
O=C(Nc1cccs1)Nc1ccccc1NC(=O)c1ccccc1F,0,0,11,-39,nt,nt,
O=C(NC(c1ccccc1)c1ccccc1)N1CCC(Cn2cnc3ccccc32)CC1,0,0,56*,3,5,12,
C=CCNC(=O)/C(C#N)=C/C=C/c1ccccc1,-1,0,-4,-7,nt,nt,
CN(C)CC(C)(C)CNCC(=O)Nc1ccc2c(c1)OC(F)(F)O2,2,0,56*,3,-11,-2,
O=C(CN1C(=O)c2ccccc2C1=O)Nc1ccccc1N1CCOCC1,0,0,13,7,nt,nt,
Cn1c(=O)oc2ccc(C(=O)CSc3nnnn3-c3ccccc3)cc21,1,0,4,-2,nt,nt,
Cc1c(NC(=O)CCN2C(=O)C3C4CCC(C4)C3C2=O)ccc(Br)c1Cl (centres undefined),-1,0,68*,-19,10,-3,
O=C(N/N=C/c1ccc(O)cc1)c1ccccn1,-7,0,5,-24,nt,nt,
CCN(CC)S(=O)(=O)c1cccc(C(=O)N/N=C(\C)c2ccc(O)cc2O)c1,1,0,-16,-2,nt,nt,
CC(C)C[C@H]1NC(=O)[C@H]2CN(C(=O)NC3CCCCC3)CCN2C1=O,-1,0,74*,12,41*,-7,AS interf DR=>6.5
O=C(c1ccccc1F)N1CCN(S(=O)(=O)c2ccc(F)cc2)CC1,0,0,63*,4,0,12,
Cc1sc2nc(C)n3c(=O)n(CC(=O)NCc4ccco4)nc3c2c1C,2,0,51*,5,29*,9,AS interf DR=>6.5
CC1CCCC(N2CCN(Cc3ccc4c(c3)OCO4)CC2)C1 (centres undefined),-1,1,68*,-17,-1,0,
Cc1cnc(Nc2ncccn2)nc1NCc1cccc(C(F)(F)F)c1,0,0,-11,0,nt,nt,
COc1ccccc1CN1CCN(Cc2ccc(OC)c(OC)c2)CC1,0,0,62*,-1,7,13,
Cc1ccc(NC(=O)c2ccn(C(=O)c3cccc(I)c3)n2)c(C)c1,-1,0,6,-6,nt,nt,
N#Cc1c2n(c3c(N)ncnc13)CCCCC2,-1,0,-1,7,nt,nt,
COc1cccc(C(=O)N2CCN(Cc3ccccc3Br)CC2)c1,1,0,65*,-5,7,16,
CC(=O)Nc1ccc(NCCC#N)cc1,-1,0,8,-6,nt,nt,
Oc1ccc(CNc2cccc(F)c2)c2cccnc12,-1,-1,62*,55*,98*,100*,
N[C@@H](C(=O)N[C@@H]1C(=O)N2C(C(=O)O)=C(CSC3CNNN3)CS[C@H]12)c1ccc(O)cc1 (some centres undefined) (tested in a mixture with another compound),2,0,63*,-1,72*,29,AS interf DR=0.67*
COc1ccccc1C(=O)Nc1ccccc1-c1nnn(CC(N)=O)n1,2,0,93*,-2,13,12,
Cc1ccc2c(c1)-c1c(cnn1CC(=O)N1C(C)CCCC1C)CO2 (centres undefined),0,0,3,1,nt,nt,
Cc1ccc2c(c1)cc1c(=O)n(CC(=O)NCCCN3CCCCC3)nc(C)n12,0,0,63*,-5,8,10,
SMILES,GPR151 ag,FBW7 act,MITF inh,TEAD-YAP block,MITF inh conf,AlphaScreen intf2,others
FC(F)(F)c1ccccc1CN1CCN(Cc2cccnc2)CC1,1,0,83*,-1,10,22,
O=C(c1ccc2nc(-c3ccco3)c(-c3ccco3)nc2c1)N1CCSCC1,-1,0,87*,15,72*,7,AS interf DR=>6.5
CC(=C/C(=O)O)/C=C/c1ccoc1,0,-1,75*,9,57*,10,AS interf DR=>9.7
C=CCc1ccccc1OCCOCCNCCOC,-1,0,10,12,nt,nt,
COc1ccc(CN2CCN(Cc3ccccc3Cl)CC2)cc1OC,1,0,71*,0,11,22,
O=C(O)c1cccc(N2C(=O)CC(Nc3ccc(N4CCOCC4)cc3)C2=O)c1 (centres undefined),-2,0,70*,-5,69*,4,AS interf DR=>6.6
N#Cc1ccccc1CNCc1ccc(Cl)cc1,0,0,52*,8,-5,16,
COc1cc(-c2[nH]nc3c2C(c2ccc4c(c2)OCO4)C(C#N)=C(N)O3)cc(OC)c1OC (centres undefined),1,0,66*,15,-6,-5,
Cc1cnc(C)c(-c2ccc3c(c2)CC(CNC(=O)c2ccc(Cl)cc2)O3)n1 (centres undefined),3,0,-5,-6,nt,nt,
CC(CC(=O)Nc1ccccc1)NC1CCN(Cc2ccccc2)CC1 (centres undefined),1,0,66*,0,15,10,
C=CCNC(=O)c1c([N+](=O)[O-])cnn1C,0,0,6,-4,nt,nt,
Clc1ccccc1CN1CCN(c2ncccn2)CC1,0,0,21,-4,nt,nt,
CC(C)(C)Nc1nc(Cl)nc(NCc2ccc(Cl)cc2)n1,1,0,5,5,nt,nt,
CCOC(=O)c1c(-c2ccc(OC)c(OC)c2)csc1NC(=O)CN1CCCC1,1,0,-12,5,nt,nt,
CCCn1c(N2CCN(CC(=O)Nc3ccc(C(C)=O)cc3)CC2)nc2ccccc21,0,0,3,3,nt,nt,
COCCN(CCOC)C(=O)CN1C(=O)NC2(CCCc3sccc32)C1=O (centres undefined),-1,1,9,6,nt,nt,
O=[N+]([O-])c1ccccc1OCCOc1cccc2cccnc12,0,0,0,-34,nt,nt,
Cc1ccc(C(=O)/C=C/c2ccc(Br)o2)o1,-1,-1,67*,-8,21,-1,
CCCCOC(=O)c1ccc(NC(=O)CCCC)cc1,1,0,1,-4,nt,nt,
COCC(=O)N1CC[C@H]2[C@H](CCCN2Cc2sccc2C)C1,1,1,20,5,nt,nt,
COCCNCCOc1c(C)cccc1C(C)(C)C,1,0,80*,4,8,6,
O=C(NCc1ccc(Cl)cc1Cl)Nc1ccccc1,-1,1,14,-45,nt,nt,
COc1ccc(CN2CCN(S(=O)(=O)c3ccccc3[N+](=O)[O-])CC2)cc1,0,0,38,4,nt,nt,
Clc1ccccc1-c1ncc2ccccn12,-1,0,63*,-31,14,36*,
